Sampled rows, rich in hits. Any-hit rate of the full collection: about 10%.
HPGD inh: HPGD (human) dehydrogenase inhibition; P15428; purified HPGD, NADH fluorescence kinetic, PGE2 substrate; Potency, µM, usual class: inhibitors; 150,000 compounds, 4.3% hits; AID 894
Target sequence (P15428 whole entry, looked up): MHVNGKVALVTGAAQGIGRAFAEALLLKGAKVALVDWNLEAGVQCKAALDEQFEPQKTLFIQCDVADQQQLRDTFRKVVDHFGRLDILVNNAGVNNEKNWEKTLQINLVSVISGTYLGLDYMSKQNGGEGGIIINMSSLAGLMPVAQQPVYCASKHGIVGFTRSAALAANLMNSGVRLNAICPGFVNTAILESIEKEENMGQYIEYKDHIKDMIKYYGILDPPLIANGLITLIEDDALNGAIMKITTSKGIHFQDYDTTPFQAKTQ
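20 nM HPGD preincubated 15 min at room temperature with compound in 50 mM Tris-HCl pH 8, 0.01% Tween 20. Started with 1 mM NAD+ and 30 uM prostaglandin E2; NADH fluorescence (360/450 nm) read 5 times over 30-s intervals, last minus first.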
Lamin A splicing: LMNA splicing modulation; HeLa LMNA splicing GFP/RFP minigene ratio, 48 h; AID 1487; 200,000 compounds, 0.01% hits; Potency, µM (top dose mostly 46.1 µM), usual class: inhibitors; active = well fitted inhibition curve with a large enough effect in the signal ratio, with a control signal flat, not every such curve was filed as active; inconclusive = small, poorly fitted or top-dose-only effect, or effect the other way, or a change in a side signal; the % refers to the signal ratio
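S3 HeLa cells stably expressing lamin A-EGFP splicing minigene plus DsRed2, 600 cells/well, 48 h compound exposure at 37C. Laser-scanning cytometry; analysed as GFP (500-530 nm)/RFP (575-640 nm) total intensity ratio; 0.5% DMSO vehicle.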
IMPase cell inh: IMPase inhibition in cells | P97697 | 120,000 tested, under 10 active | CHO-M1 cells, IP1 accumulation, HTRF TR-FRET ratio | inhibition (IP1 accumulation), % at 46.1 µM | AID 901; active = well fitted curve in the direction sought with a large enough effect in the signal ratio, not every such curve was filed as active; inconclusive = small, poorly fitted or top-dose-only effect, or a change in a side signal; inactive = no such curve, though single readings can be large or run the other way; the % refers to the signal ratio;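 note: cells stimulated with carbachol in lithium chloride buffer; higher means more IMPase inhibition seen as more IP1 and lower FRET ratio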
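Cellular IMPase inhibition is scored as a rise in cytosolic IP1, detected by competitive TR-FRET between d2-labelled IP1 and a europium anti-IP1 antibody. M1-expressing CHO cells were stimulated with carbachol for 30 min at 37C, with lithium (50 mM LiCl) present in the buffer.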
ALDH1A1 block: ALDH1A1 (human) enzyme inhibition; P00352; Purified ALDH1A1, NADH fluorescence, propionaldehyde substrate; Potency, µM (highest dose often 75.3 µM), most hits filed as inhibitors; 220,000 compounds, 7.3% hits
Target sequence (P00352 whole entry, looked up): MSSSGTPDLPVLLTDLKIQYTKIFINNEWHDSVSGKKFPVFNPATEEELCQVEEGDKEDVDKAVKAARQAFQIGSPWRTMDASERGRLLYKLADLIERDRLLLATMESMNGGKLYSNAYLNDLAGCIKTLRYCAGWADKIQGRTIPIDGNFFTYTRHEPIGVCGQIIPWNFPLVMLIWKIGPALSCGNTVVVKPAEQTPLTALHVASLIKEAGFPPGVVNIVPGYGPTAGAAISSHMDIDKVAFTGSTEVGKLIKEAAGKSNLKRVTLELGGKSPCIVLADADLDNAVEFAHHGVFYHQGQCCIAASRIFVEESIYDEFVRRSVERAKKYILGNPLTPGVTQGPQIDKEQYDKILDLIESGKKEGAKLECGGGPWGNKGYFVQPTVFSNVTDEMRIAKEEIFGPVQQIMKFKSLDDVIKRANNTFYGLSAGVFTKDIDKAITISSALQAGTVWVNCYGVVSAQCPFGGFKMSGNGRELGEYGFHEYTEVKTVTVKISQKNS
Luc counter: Kinase-Glo luciferase inhibition (counter-screen) | Kinase-Glo luciferase, ATP luminescence, 8 min | Q27757 | Potency, µM (top dose mostly 38.3 µM), actives largely listed as inhibitors | 200,000 compounds, 0.28% hits; active = well fitted inhibition curve with a large enough effect; inconclusive = small, poorly fitted or top-dose-only effect; note: nearly all actives have a fitted effect of over 60% in size
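Substrate mix (final 50 mM imidazole pH 7.2, 50 mM KCl, 7 mM MgCl2, 10 uM ATP, 0.01% Tween 20, 0.05% BSA) plus pin-tool compound, then Kinase-Glo detection mix; 8 min ambient, luminescence read.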
PNC assembly inh: perinucleolar compartment assembly inhibition | activity change (PNC), negative = inhibition, % at 10 µM | PC3M PTB-GFP, PNC prevalence imaging, 16 h; active compounds read low | AID 2417 | 140,000 compounds, 3.1% hits;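 active = readout at or below -70, meaning at least 70% loss of cells showing the perinucleolar compartment, a nuclear body marking cancer cells; inconclusive = readout between -30 and a set limit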
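PC3M cells stably expressing PTB-GFP, 750–1000 cells/well, treated 16 h at 37 °C with compound (23 nl of library stock), in duplicate. After paraformaldehyde fixation and Hoechst stain, imaged at 20x; PNC prevalence scored by image analysis.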
Hits are given with their value; . = inactive; ? = inconclusive; / = no result given; ! = not confirmed by another sample; [ ] = dose if it differs, or a comment. Unless noted, calls come from the whole dose curve; as a rule, active = well fitted inhibition curve with a large enough effect (not every such curve was filed as active); inconclusive = small, poorly fitted or top-dose-only effect, or another doubt; inactive = no such curve, though single readings can be large or run the other way.

SMILES	HPGD inh	Lamin A splicing	IMPase cell inh	ALDH1A1 block	Luc counter	PNC assembly inh
Cc1ccccc1OCc1nc(-c2ccc(NC(=O)c3ccco3)cc2)no1	?	.	.	.	.	-100.0
CCc1n[nH]c(=S)n1/N=C/c1cc(Br)c(OC)cc1OC	7.94µM	?	/	.	.	.
COC(=O)c1sccc1NC(=O)CN(C)NS(=O)(=O)c1ccc([N+](=O)[O-])cc1	.	.	.	1.58µM	.	.
O=C1N/C(=C\c2ccc(O)cc2)C(=O)c2ccccc21	?	?	.	?	13µM	.
COC(=O)C1OC(=O)C2O[C@@]23[C@]2(C)C(OC(C)=O)CC4C(C)(C)C(=O)CC[C@]4(C)C2CC[C@@]13C (some centres undefined)	.	/	/	.	.	/
CN(C)S(=O)(=O)n1cnc(-c2ccccc2)c1-c1ccccc1	.	.	.	.	.	-117.5
Cc1cc(S(=O)(=O)Nc2nc(CN3CCOCC3)nc3sc4c(c23)CCCC4)ccc1F	.	.	.	14.1µM	.	.
COc1ccc(-c2cnn3c(N)c(S(=O)(=O)c4ccccc4)cnc23)cc1	20µM	.	.	.	.	.
CC1CC(=O)c2cnc(NCC3CCCO3)nc2C1 (centres undefined)	.	.	.	?	.	.
O=C(CCCC(=O)N1CCN(c2ccc([N+](=O)[O-])cc2)CC1)c1ccccc1	.	.	/	28.2µM	.	.
O=C(COC(=O)Cc1ccc(Br)cc1)NCC1CCCCC1	/	/	/	.	.	/
CCC(=O)N1CCN(c2ccccc2NC(=S)NC(=O)c2cccc([N+](=O)[O-])c2)CC1	/	?	/	14µM	.	/
NNc1nc(-c2ccccc2)c2ccccc2n1	/	.	/	.	.	/
CC1=C(C(N)=O)C(c2cccc(C)c2)n2nc(-c3cccc(C)c3)nc2N1 (centres undefined)	/	/	.	/	/	/
O=C(CCCc1nc2ccccc2s1)NCc1ccc(F)cc1	25.1µM	.	/	?	.	?
Cc1cc(C(=O)Nc2c(C)nn(Cc3c(Cl)cccc3Cl)c2C)no1	.	?	.	.	.	.
Cc1cccc(-n2ncc3c(N4CCC(C)CC4)ncnc32)c1	28.2µM	.	.	14.1µM	.	.
CC1CCc2onc(C(=O)N3CCN(c4ccccc4)CC3)c2C1 (centres undefined)	/	.	/	/	/	/
NCCC[C@@H](CC(=O)N[C@@H]1CCCC[C@H]1C(=O)N[C@H](CC(=O)N[C@@H](CCC(=O)O)CC(=O)O)Cc1ccccc1)NC(=O)C[C@H](Cc1ccccc1)NC(=O)[C@@H]1CCCC[C@H]1N	.	/	/	.	.	/
O=C(O)CCC(=O)N1CCN(c2ccccn2)CC1	?	.	.	.	.	.
CCCc1nc2ccccc2c(=O)n1/N=C/c1ccc(O)cc1	.	?	.	.	.	.
CN(C(=O)CSc1nc2ccc(NC(=O)COc3ccccc3Cl)cc2s1)c1ccccc1	/	.	/	/	/	/
CC(=O)N1CCC(N(Cc2ccco2)C(=O)Nc2ccc(Br)cc2F)CC1	/	.	/	/	/	/
O=C(NCCNc1ccc([N+](=O)[O-])cc1C(F)(F)F)c1ccccc1	.	?	.	10µM	.	?
COc1ccc(-c2cc(C(F)(F)F)nc(SCC(=O)N3CCCCC3)n2)cc1OC	/	/	.	/	/	/
SMILES	HPGD inh	Lamin A splicing	IMPase cell inh	ALDH1A1 block	Luc counter	PNC assembly inh
CC1(C)CCC(NC(=O)[C@H](N)CCC(=O)O)CC1	/	/	.	/	/	/
O=S(=O)(c1ccccc1)N1CCC2(CCCN(Cc3ccncc3)C2)CC1	.	/	/	?	.	/
CC(=O)N(CCN(C(C)=O)c1ccccc1)c1ccccc1	.	.	.	.	.	?
O=C1CC(c2ccccc2)N1c1ccccc1 (centres undefined)	.	.	.	.	.	.
N#CC1=C(SCC(=O)Nc2ccc(C(=O)O)cc2)NC(=O)CC1c1ccco1 (centres undefined)	/	.	/	13µM	/	/
Cc1ccccc1NS(=O)(=O)c1cc(C(=O)Nc2cccc([N+](=O)[O-])c2)ccc1C	.	?	/	22µM	.	.
CCN1CCN(C(=O)CCc2nnc(CCCCc3ccccc3)o2)[C@@H](C)C1=O	/	.	/	8.9µM	.	/
CCN(CC(=O)Nc1ccc2c(c1)OCCO2)CC(=O)Nc1ccc2c(c1)OCO2	/	/	/	10µM	.	/
CCCCOC(=O)c1ccc(NC(=S)NC(=O)c2c(Br)c(C)nn2C)cc1	.	.	/	4µM	.	.
CC1C/C(=N\NC(=O)c2ccc(NS(=O)(=O)c3ccc(Br)cc3)cc2)CC(C)(C)C1 (centres undefined)	.	.	/	3.55µM	.	?
Cc1nc(SC2CC(=O)N(c3ccc([N+](=O)[O-])cc3)C2=O)nc2c1CCCC2 (centres undefined)	.	.	?	1.8µM	.	.
CCc1cccc(C)c1NC(=O)Cn1cnc2c1c(=O)n(C)c(=O)n2C	/	/	.	/	/	/
C=CCOC(=O)N[C@@H](CC(C)C)/C(C(=O)OC)=C(\C)NCc1ccccc1	.	/	/	.	.	/
CSc1nc(C)c2cc(C)oc2n1	.	.	.	.	.	.
c1ccc(-c2csc(Nc3ccc4c(c3)OCCO4)n2)cc1	.	?	.	24µM	.	.
Cn1nccc1C(=O)Nn1cnnc1	/	.	.	.	/	.
CCOc1cc(CNc2ccc(O)cc2)cc(Cl)c1OCc1ccccc1	/	/	.	/	/	/
CN(C)c1ccc(O)c2c1C[C@@H]1C[C@H]3C(N(C)C)C(=O)C(C(N)=O)=C(O)[C@@]3(O)C(=O)C1=C2O (some centres undefined)	28.2µM	/	/	.	.	/
CC1CN(c2ccc([N+](=O)[O-])cc2C#N)CC(C)O1 (centres undefined)	/	/	/	14µM	.	/
Cc1cccc(C#Cc2ccccc2)n1	?	?	.	.	13µM	/
CC(C)C(OC(=O)c1cc2sccc2n1C)C(=O)NCC1CCCO1 (centres undefined)	.	?	.	.	.	.
CC(C)CC(c1nnnn1C1CCCC1)N1CCC(C(N)=O)CC1 (centres undefined)	/	/	/	22µM	.	/
CC1=CC(=O)c2ccccc2C1=O	?	?	.	14µM!	.	.
COc1ccc(CCNC(=O)CN(c2cc([N+](=O)[O-])ccc2OC)S(C)(=O)=O)cc1	/	?	/	.	.	/
CCCCC[C@H](O)/C=C/C=C\C/C=C\C/C=C\CCCC(=O)O	.	/	/	.	.	/
CC[C@H](C)[C@@H](NC(=O)O[C@@H]1C(=O)c2ccc(OC)cc2O[C@H]1c1cccc(C(F)(F)F)c1)C(=O)OC	.	/	/	.	.	/
Cc1ccc(C2CC(=O)Oc3ccc(C(C)(C)C)cc32)cc1 (centres undefined)	.	/	/	.	.	/
COc1ccc(NCc2nnc(SCC(=O)NCc3ccccc3)n2-c2ccccc2OC)cc1	.	.	.	?	.	-106
Cc1cccn2c(=O)c(/C=C(\C#N)C(=O)NCc3ccco3)c(N3CCCC(C)C3)nc12 (centres undefined)	16µM	.	.	25µM	.	?
O=C(CSC1CC(=O)N(CCc2ccccc2)C1=O)Nc1cccc(Cl)c1 (centres undefined)	7.9µM	.	.	.	.	.

Screening results: PubChem BioAssay, National Center for Advancing Translational Sciences (NCATS)
